In PubChem BioAssay (NCI):
The panel holds about 83,000 compounds, 20% with a hit somewhere; the sample as a whole holds those more often.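 Growth was measured after 48 h exposure to one concentration of compound in 96-well plates. Values under 10 count as active.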 Unmarked numbers belong to inactive results. The source made the active and inactive calls. Where a SMILES comes first, the peptide text is derived from it. Bridges are numbered along the chain shown (N, C = ends). [ ]: non-standard residue; d: D form. The star is where a group is joined. ξ: configuration not given here. ξNMePhe(4-NMe2) = CNC(Cc1ccc(N(C)C)cc1)C(=O)O; Picolinoyl(3-OH) = O=C(c1ncccc1O)*; ξPip(4-oxo) = O=C1CCNC(C(=O)O)C1; Phg = N[CH](C(=O)O)c1ccccc1; Abu = CC[CH](N)C(=O)O

Assays:
Experiment in all cases: NCI-60 one-dose screen, 48 h (100 = growth as untreated, 0 = no growth, -100 = all killed)
Conditions in all cases: 10 µM
DU-145 prostate = tested on: DU-145 prostate
K-562 leukemia = tested on: K-562 leukemia
MALME-3M melanoma = tested on: MALME-3M melanoma
MDA-MB-231 breast = tested on: MDA-MB-231 breast
RXF 393 renal = tested on: RXF 393 renal
SF-268 CNS = tested on: SF-268 CNS
SF-295 CNS = tested on: SF-295 CNS
SF-539 CNS = tested on: SF-539 CNS
UACC-257 melanoma = tested on: UACC-257 melanoma

| Structure (SMILES) | growth (DU-145 prostate) | growth (K-562 leukemia) | growth (MALME-3M melanoma) | growth (MDA-MB-231 breast) | growth (RXF 393 renal) | growth (SF-268 CNS) | growth (SF-295 CNS) | growth (SF-539 CNS) | growth (UACC-257 melanoma) |
| --- | --- | --- | --- | --- | --- | --- | --- | --- | --- |
| CCC(C#N)(CC)c1ccccc1 | 109% | 97.1% | 121% | 97.4% | 115% | 99.3% | 113% | 113% | 104% |
| O=C(NN=C1CCCCC1)C(=O)NN=C1CCCCC1 | 121% | 81.1% | 127% | 113% | 107% | 99.1% | 113% | 101% | 108% |
| CCC1NC(=O)C(NC(=O)c2ncccc2O)C(C)OC(=O)C(c2ccccc2)NC(=O)C2CC(=O)CCN2C(=O)C(Cc2ccc(N(C)C)cc2)N(C)C(=O)C2CCCN2C1=O (stereo not given) (tested in a mixture with another compound) ({Picolinoyl(3-OH)}-T[Abu]P[ξNMePhe(4-NMe2)][ξPip(4-oxo)][Phg]; ester 1-C; configuration not given here) | 46.9% | 38.3% | 55.4% | 58.6% | 27.6% | 79.8% | 20.7% | 64.2% | 70.6% |
| CCC/C=C(\C)C(C)(C#N)C(=O)OCC (stereo not given) | 124% | 100% | 107% | 122% | 105% | 118% | 112% | 102% | 86.2% |
| COS(=O)(=O)c1ccc(Br)cc1 | 102% | 136% | 119% | 92.5% | 105% | 84.9% | 107% | 102% | 93% |
| N#CSc1cc(S(N)(=O)=O)ccc1N | 115% | 113% | 110% | 108% | 119% | 108% | 120% | 102% | 107% |
| CN(C)CCN(Cc1ccccc1)c1ccccc1 | 120% | 81.7% | 123% | 91.7% | 103% | 114% | 110% | 121% | 126% |
| Cc1nc2c(ccc3ccccc32)s1 | 123% | 115% | 110% | 107% | 116% | 116% | 104% | 100% | 101% |
| CCOC(=O)C/C(C)=N\O | 107% | 94.4% | 98.9% | 105% | 113% | 103% | 91.6% | 107% |  |
| OCC1OC(OC2C(O)C(CO)OC2(CO)OC2OC(CO)C(O)C(O)C2O)C(O)C(O)C1O (stereo not given) | 116% | 139% | 138% | 99.6% | 118% | 106% | 131% | 96.9% | 97.6% |
| CCN=c1cc2sc3cc(NCC)c(C)cc3nc-2cc1C | -18.9% (active) | 11.8% | -30.9% (active) | 2.51% (active) | 74.7% | -11.3% (active) | -72.4% (active) | -9.62% (active) | 6.74% (active) |
| CCOC(=O)C(CCC(C)C)C(=O)OCC | 107% | 103% | 108% | 109% | 110% | 92.5% | 102% | 107% | 97.5% |
| CO[C@H]1C[C@@H]2CC[C@@H](C)[C@@](O)(O2)C(=O)C(=O)N2CCCC[C@H]2C(=O)O[C@H]([C@H](C)C[C@@H]2CC[C@@H](O)[C@H](OC)C2)CC(=O)[C@H](C)C=C(C)[C@@H](O)[C@@H](OC)C(=O)[C@H](C)C[C@H](C)/C=C/C=C/C=C1C | 32.4% | 51.5% | 35.9% | 75.9% | 14.1% | 56.2% | 23% | 30.4% | 37.3% |
| CCCNC(=O)c1ccc(S(N)(=O)=O)cc1 | 109% | 107% | 113% | 101% | 107% | 103% | 127% | 97.8% | 110% |
| C=CCCCCCCCCCOC(C)=O | 102% | 93.6% | 93.1% | 97% | 103% | 96.9% | 105% | 105% |  |
| CCOC(=O)CCCS(C)(=O)=O | 117% | 113% | 105% | 99% | 113% | 108% | 117% | 97.7% | 108% |
| NNc1ccccc1C(=O)O | 121% | 108% | 168% | 104% | 114% | 100% | 114% | 101% | 103% |

| Structure (SMILES) | growth (DU-145 prostate) | growth (K-562 leukemia) | growth (MALME-3M melanoma) | growth (MDA-MB-231 breast) | growth (RXF 393 renal) | growth (SF-268 CNS) | growth (SF-295 CNS) | growth (SF-539 CNS) | growth (UACC-257 melanoma) |
| --- | --- | --- | --- | --- | --- | --- | --- | --- | --- |
| CC(=O)Oc1ccc(Br)cc1C(=O)O | 120% | 109% | 98.2% | 118% | 98.8% | 106% | 109% | 93.2% | 101% |
| COc1cc2c(cc1O)CC[C@@H]1C2CC[C@@]2(C)C1CC[C@@H]2O (stereo not given in full) | 11% | 2.79% (active) | 48.1% | 26.7% | -4.44% (active) | 50.6% | 25.2% | -4.91% (active) | 23.3% |
| CCC(C)(C)C1CCC(O)CC1 (stereo not given) | 107% | 110% | 96.4% | 94.9% | 109% | 101% | 114% | 104% | 99.8% |
| COc1ncnc2c1cnn2C | 111% | 115% | 126% | 100% | 114% | 101% | 112% | 96.8% | 106% |
| O=[N+]([O-])c1ccc(CO)cc1 | 115% | 93.7% | 99.3% | 95.2% | 97.9% | 107% | 94.4% | 97.9% |  |
| CC(C)OC(=O)c1cc(NC(=S)OC(C)C)ccc1Cl | 83.8% | 73.7% | 67.6% | 72.7% | 35.8% | 92% | 83.5% | 89.6% | 78.9% |
| CC1(C)N=C(N)N=C(N)N1c1cccc(Br)c1 | 53.4% | 23.2% | 68.9% | 77.6% | 66.8% | 37.2% | -8.36% (active) | 16.2% | 56% |
| CC(C)(N)COS(=O)(=O)O | 111% | 104% | 108% | 93.4% | 110% | 92.7% | 101% | 99.3% |  |
| CCC(C)(O)c1ccc(C)cc1 (stereo not given) | 106% | 116% | 119% | 107% | 113% | 92.9% | 109% | 103% | 105% |
| O=C(Nc1ccccc1C(=O)NCC1CC1)c1cccs1 | 118% | 103% | 131% | 97.1% | 98.9% | 113% | 86.5% | 101% |  |
| Cc1cc(C)c(N)c(S(=O)(=O)O)c1 | 129% | 113% | 104% | 97.8% | 133% | 115% | 104% | 84.4% | 122% |
| CN(C)c1ccc2oc(=O)c3ccccc3c2c1 | 105% | 109% | 97.6% | 77.6% | 106% | 100% | 102% | 80.4% | 106% |
| CC[N+](C)(CC)CCO | 112% | 99.6% | 103% | 98.6% | 88.5% | 112% | 99.5% | 108% |  |
| Nc1ncnc2[nH]ncc12 | 2.47% (active) | 13% | 21.3% | 5.28% (active) | 14.9% | 29.9% | 21% | 35.6% | 16.3% |
| C=CCNc1ccccc1 | 122% | 113% | 124% | 86.7% | 113% | 104% | 138% | 104% | 102% |
| N#CC1(Nc2ccc3c4c(cccc24)CC3)CCCCC1 | 103% | 89.7% | 93.1% | 99.8% | 89.8% | 97% | 98.8% | 108% | 92.9% |
| CC(=O)c1ccc(C(C)(C)C)cc1 | 105% | 103% | 102% | 107% | 95.2% | 102% | 97.6% | 94.3% | 97.2% |
